This assay deals with RIPE3b1 activator (MafA, endogenous) (Mus musculus, UniProt Q8CF90 SEQ:1-359). The experiment in a line: competition; B4/5 roughly 20-fold more effective competitor than B4. Conditions: protein: extract; tags: beta cell line nuclear extract (betaTC-3, Min6); label: 32P; dsDNA, one strand shown. Here is the method: To define the factors associated with B4 and B5 mediated regulation, gel shift experiments were performed with probes spanning B4, B5, and B4+B5 (B4/5) and βTC-3 or MIN6 cell nuclear extracts (FIG. 12). Two common protein-DNA complexes were detected with the B4 and B4+B5 probes (labeled as A and B in FIG. 12B), whereas no binding was found with B5 (data not shown). The binding affinity of B4 and B4/5 for these complexes was determined with the wild type and B4+B5 double mutant site (B4+B5MT) competitors.
Chain of RIPE3b1 activator (MafA, endogenous) (Q8CF90 whole entry): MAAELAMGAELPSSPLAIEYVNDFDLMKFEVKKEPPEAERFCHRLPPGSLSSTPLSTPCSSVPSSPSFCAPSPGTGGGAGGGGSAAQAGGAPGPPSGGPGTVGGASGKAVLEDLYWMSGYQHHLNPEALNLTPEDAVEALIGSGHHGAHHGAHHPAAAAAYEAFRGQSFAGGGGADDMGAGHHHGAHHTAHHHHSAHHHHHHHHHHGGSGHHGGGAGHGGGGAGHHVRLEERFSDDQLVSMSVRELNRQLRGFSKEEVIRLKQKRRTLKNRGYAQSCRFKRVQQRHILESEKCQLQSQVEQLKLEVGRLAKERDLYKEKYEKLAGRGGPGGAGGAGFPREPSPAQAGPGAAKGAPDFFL
Turning to AGCTTTCTTTTTGCAAAGCACAGCAT, the binding signal was approximately 20 fold.

The values are drawn from patent US20050118148, “Compositions and methods related to mammalian Maf-A” (published 2005).
